Drawing on PubChem BioAssay (NCATS), this text covers Potency for 31 molecules.

Inconclusive results are not listed. Entries that show only a call come without a potency. The source made the active and inactive calls. Calls follow the shape of the dose curve; as a rule, active = well fitted cell-killing curve with a large enough effect; inconclusive = small, poorly fitted or top-dose-only effect, or effect the other way; inactive = flat fitted curve, though single readings scatter. Where a SMILES comes first, the peptide text is derived from it. The star is where a group is joined. Cbz = O=C(OCc1ccccc1)*; CH2Cl = ClC*
Potency is read from the fitted curve at half-maximal effect.

One test concerns Hek293T. Briefly: Primary qHTS to identify gynecologic anti-cancer compounds using libraries of approved drugs and bioactive compounds (AID 1345084). Also: nearly all actives have a fitted effect of over 55% in size. The note with it: Gynecologic cancer cell panel viability, ATPlite luminescence, 48 h, control line for the selectivity index; series mostly up to 57.5 µM. The gist of the method:
(§1)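 In this quantitative HTS, cell killing is estimated from loss of ATP-dependent luciferase light. Cells see five compound concentrations over a 48 h exposure.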
`Cn1ncc(Cl)c1-c1cc(C(=O)N[C@H](CN)Cc2cccc(F)c2)sc1Cl`: the Potency is 2.82 µM (active). Still for that read-out and setting: to `O=C(Nc1ncc([N+](=O)[O-])s1)c1ccccc1O` belongs “inactive”; to `Cc1ccc(N2CCN(S(=O)(=O)N3CCCCC3)CC2)c(C)c1`, “inactive”. Still for that read-out and setting: to `Cc1cc(F)c(C(=O)Nc2cccc(-c3nncn3C(C)C)n2)cc1-n1cnc(C2CC2)c1` belongs “inactive”.

Regarding `CCCCCCCCn1cc(CN(CC)CC)c2cc(-c3cnc(N)nc3)ccc21`, the Potency result was “inactive”. On the same count and under the same terms, next, `N#CC(CCCN1CCC(O)(c2ccc(Cl)cc2)CC1)(c1ccccc1)c1ccccc1`: “inactive”; `Cn1ncc(Cl)c1-c1cc(C(=O)NC(CN)Cc2ccc(F)c(F)c2)oc1Cl` (stereo unspecified): 0.794 µM (active); `C=C1C(=O)OC2C1CCC1(C)C(O)CC=C(C)C21` (stereo unspecified): “inactive”. On the same count and under the same terms, to `C=CCc1ccc(OC(C)Cc2ccc(OC)c(OC)c2)c(OC)c1` (stereo unspecified) belongs “inactive”. Same read-out and setting: next, `Cc1nc(Nc2cnn(C3CCNCC3)c2)nc2c1N(C)C(=O)c1cc3ccccc3cc1N2C`: “inactive”. Regarding `CN(C)C(=O)COC(=O)c1cc(-c2ccc(C3CCNCC3)cc2)c2ccc(-c3ccc(C(F)(F)F)cc3)cc2c1`, the Potency result is “inactive”. Turning to `C=C1C(=O)O[C@H]2C[C@@H](C)[C@@H]3CCC(=O)[C@@]3(C)C[C@H]12`, the Potency was 25.1 µM (active). Same read-out and setting: to `CCOc1ccc(S(=O)(=O)N2CCCCCC2)c2ccccc12` belongs “inactive”; to `CCN1CCN(Cc2ccc(NC(=O)c3ccc(C)c(Oc4ccnc5[nH]ccc45)c3)cc2C(F)(F)F)CC1`, “inactive”. Regarding `CC1(C)CC[C@]2(C(=O)O[C@@H]3O[C@H](CO)[C@@H](O)[C@H](O)[C@H]3O)CC[C@]3(C)C(=CCC4[C@@]5(C)CC[C@H](O[C@@H]6O[C@H](C(=O)O)[C@H](O)[C@H](O)[C@H]6O)C(C)(C)C5CC[C@]43C)[C@@H]2C1` (stereo partly specified), the Potency entry was “inactive”. The same measure, in the same setting: next, `O=C(NCc1cccs1)c1cc2nc(-c3ccco3)cc(C(F)(F)Cl)n2n1`: “inactive”.

The test system of the next test is JEG-3. Described as above. The note with it: Gynecologic cancer cell panel viability, ATPlite luminescence, 48 h; series mostly up to 57.5 µM. The gist of the method: as §1
For `Cc1c[nH]c2ncnc(N3CCC(CN)(C(=O)Nc4cccc(OC(=O)N(C)C)c4)CC3)c12`, the Potency entry is “inactive”. As to `O=C(Nc1ncc([N+](=O)[O-])s1)c1ccccc1O`, the Potency result is “inactive”. The same measure, in the same setting: to `Cc1ccc(NC(=O)C(C)C)cc1C1CCN(Cc2ccc(Oc3ccc(F)c(F)c3)cc2)CC1` belongs “inactive”; to `C=C(C=O)[C@]1(O)C[C@@]2(C)C(=CC1=O)C=C[C@H](OC(=O)/C=C/C=C/[C@H](C)CC)[C@@H]2C`, “inactive”. As for `Nc1nc(Nc2ccc3c(c2)CCC(N2CCCC2)CC3)nn1-c1cc2c(nn1)-c1ccccc1CCC2` (stereo unspecified), the Potency result is “inactive”.

On to `CNc1ccc([N+](=O)[O-])c(Nc2ccc3[nH]ncc3c2)n1`, for which the Potency entry was “inactive”. With `Cc1ccc(N2CCN(S(=O)(=O)N3CCCCC3)CC2)c(C)c1`, the Potency entry is “inactive”.

As for `Cc1cc(F)c(C(=O)Nc2cccc(-c3nncn3C(C)C)n2)cc1-n1cnc(C2CC2)c1`, the Potency entry is “inactive”. Consider `CCCCCCCCn1cc(CN(CC)CC)c2cc(-c3cnc(N)nc3)ccc21`, for which the Potency entry is “inactive”. On the same count and under the same terms, to `COc1cc(-n2cnc3cc(-c4ccc(Cl)cc4)sc3c2=O)ccc1OCCN1CCCC1` belongs “inactive”; to `N#CC(CCCN1CCC(O)(c2ccc(Cl)cc2)CC1)(c1ccccc1)c1ccccc1`, “inactive”; to `C=C1C(=O)OC2C1CCC1(C)C(O)CC=C(C)C21` (stereo unspecified), “inactive”.

`CC1CCCC(O)CC(=O)c2c(O)cc(O)cc2CC(=O)O1` (stereo unspecified): the Potency result was “inactive”. For `C=CCc1ccc(OC(C)Cc2ccc(OC)c(OC)c2)c(OC)c1` (stereo unspecified), the Potency result is “inactive”.

As for `Cc1nc(Nc2cnn(C3CCNCC3)c2)nc2c1N(C)C(=O)c1cc3ccccc3cc1N2C`, the Potency result is “inactive”. Still for that read-out and setting: to `CN(C)C(=O)COC(=O)c1cc(-c2ccc(C3CCNCC3)cc2)c2ccc(-c3ccc(C(F)(F)F)cc3)cc2c1` belongs “inactive”; to `C=CS(=O)(=O)NC1CCN(C(=O)CNc2cc(I)c(Cl)cc2OC)CC1`, “inactive”; to `COc1cc2c(NC3CCN(C(C)C)CC3)nc(N3CCC(F)(F)CC3)nc2cc1OCCCN1CCCC1`, 22.4 µM (active). Consider `C=C1C(=O)O[C@H]2C[C@@H](C)[C@@H]3CCC(=O)[C@@]3(C)C[C@H]12`, for which the Potency was 15.8 µM (active). As for `CCOc1ccc(S(=O)(=O)N2CCCCCC2)c2ccccc12`, the Potency entry was “inactive”. `CC(C)CC(=O)c1c(O)cc2c(c1O)C(CC(C)C)C1=C(O2)C(C)(C)C(=O)C(C)(C)C1=O` (stereo unspecified): the Potency entry was “inactive”.

Regarding `CC1(C)CC[C@]2(C(=O)O[C@@H]3O[C@H](CO)[C@@H](O)[C@H](O)[C@H]3O)CC[C@]3(C)C(=CCC4[C@@]5(C)CC[C@H](O[C@@H]6O[C@H](C(=O)O)[C@H](O)[C@H](O)[C@H]6O)C(C)(C)C5CC[C@]43C)[C@@H]2C1` (stereo partly specified), the Potency entry was “inactive”. Still for that read-out and setting: to `O=C(NCc1cccs1)c1cc2nc(-c3ccco3)cc(C(F)(F)Cl)n2n1` belongs “inactive”.

A further test deals with OV90. Described as above. As to conditions: Gynecologic cancer cell panel viability, ATPlite luminescence, 48 h; series mostly up to 57.5 µM. The gist of the method: as §1
Consider `C[C@H]1[C@H](/C=C/c2ccc(-c3ccccc3C#N)cn2)[C@@H]2[C@@H](C)OC(=O)[C@@H]2C[C@@H]1C`, for which the Potency result is “inactive”. In the case of `Cc1c[nH]c2ncnc(N3CCC(CN)(C(=O)Nc4cccc(OC(=O)N(C)C)c4)CC3)c12`, the Potency is 11.2 µM (active). For the molecule `O=C(Nc1ncc([N+](=O)[O-])s1)c1ccccc1O`, the Potency entry was “inactive”. Regarding `Nc1nc(Nc2ccc3c(c2)CCC(N2CCCC2)CC3)nn1-c1cc2c(nn1)-c1ccccc1CCC2` (stereo unspecified), the Potency entry is “inactive”. The same measure, in the same setting: next, `CNc1ccc([N+](=O)[O-])c(Nc2ccc3[nH]ncc3c2)n1`: “inactive”; `Cc1ccc(N2CCN(S(=O)(=O)N3CCCCC3)CC2)c(C)c1`: “inactive”. The same measure, in the same setting: next, `Cc1cc(F)c(C(=O)Nc2cccc(-c3nncn3C(C)C)n2)cc1-n1cnc(C2CC2)c1`: “inactive”; `N#CC(CCCN1CCC(O)(c2ccc(Cl)cc2)CC1)(c1ccccc1)c1ccccc1`: 15.8 µM (active); `C=C1C(=O)OC2C1CCC1(C)C(O)CC=C(C)C21` (stereo unspecified): “inactive”.

On to `CC(C)C[C@H](NC(=O)CNC(=O)OCc1ccccc1)C(=O)N[C@@H](Cc1ccccc1)C(=O)CCl` (Cbz-Gly-Leu-Phe-CH2Cl), for which the Potency result is “inactive”. Same read-out and setting: to `C=C1C(=O)OC2/C=C(\COC(C)=O)CC/C=C(\C=O)CC(OC(=O)C(C)CC)C12` (stereo unspecified) belongs “inactive”. On the same count and under the same terms, to `C/C=C(\C)C(=O)O[C@H]1C=C(CO)C(=O)[C@H](OC(C)=O)[C@H]1C(C)C` belongs “inactive”. Turning to `CC1CCCC(O)CC(=O)c2c(O)cc(O)cc2CC(=O)O1` (stereo unspecified), the Potency result was “inactive”. On the same count and under the same terms, next, `C=CCc1ccc(OC(C)Cc2ccc(OC)c(OC)c2)c(OC)c1` (stereo unspecified): “inactive”; `Cc1nc(Nc2cnn(C3CCNCC3)c2)nc2c1N(C)C(=O)c1cc3ccccc3cc1N2C`: “inactive”. Turning to `COc1cc2c(NC3CCN(C(C)C)CC3)nc(N3CCC(F)(F)CC3)nc2cc1OCCCN1CCCC1`, the Potency is 11.2 µM (active). In the case of `C=C1C(=O)O[C@H]2C[C@@H](C)[C@@H]3CCC(=O)[C@@]3(C)C[C@H]12`, the Potency was 22.4 µM (active). As for `CCOc1ccc(S(=O)(=O)N2CCCCCC2)c2ccccc12`, the Potency entry is “inactive”.

In the case of `CC(C)CC(=O)c1c(O)cc2c(c1O)C(CC(C)C)C1=C(O2)C(C)(C)C(=O)C(C)(C)C1=O` (stereo unspecified), the Potency entry was “inactive”. The same measure, in the same setting: to `CC(=O)OC1[C@H]2[C@@H](C[C@@H](C)[C@@H]3C=CC(=O)[C@@]13C)OC(=O)[C@@H]2C` (stereo partly specified) belongs “inactive”.

On to `CC1(C)CC[C@]2(C(=O)O[C@@H]3O[C@H](CO)[C@@H](O)[C@H](O)[C@H]3O)CC[C@]3(C)C(=CCC4[C@@]5(C)CC[C@H](O[C@@H]6O[C@H](C(=O)O)[C@H](O)[C@H](O)[C@H]6O)C(C)(C)C5CC[C@]43C)[C@@H]2C1` (stereo partly specified), for which the Potency result was “inactive”. The same measure, in the same setting: to `O=C(NCc1cccs1)c1cc2nc(-c3ccco3)cc(C(F)(F)Cl)n2n1` belongs “inactive”.
